According to ChEMBL document CHEMBL4513141, “CO-ADD screening of NIH (USA) - Clinical Collection” (2021):
Entries with a potency or affinity are not part of this list.

Assays:
[1] = system: Staphylococcus aureus; settings: Concentration 20 uM; ASSAY_TEST Inhibition of Bacterial Growth; detection method Absorption (OD600); MEDIA CAMHB; plate type 384well; NBS; CORNING #3640; time 18 hr
[2] = system: Escherichia coli; settings: Concentration 20 uM; ASSAY_TEST Inhibition of Bacterial Growth; detection method Absorption (OD600); MEDIA CAMHB; plate type 384well; NBS; CORNING #3640; time 18 hr

| Compound | Inhibition [1] [%] | Inhibition [2] [%] |
| --- | --- | --- |
| CC(=O)CC(c1ccccc1)c1c([O-])c2ccccc2oc1=O.[Na+] (stereo not drawn) [WARFARIN SODIUM] | 12.98 | -2.34 |
| COc1ccc2[nH]cc(CCN)c2c1 [5-METHOXYTRYPTAMINE] | 3.43 | -0.18 |
| CC(C)NCC(O)c1ccc(O)c(O)c1.Cl (stereo not drawn) [ISOPROTERENOL HYDROCHLORIDE] | 7.54 | -1.63 |
| Cl.NCC(O)c1ccc(O)c(O)c1 (stereo not drawn) | 10.44 | 0.24 |
| CC[N+](C)(C)c1cccc(O)c1.[Cl-] [EDROPHONIUM CHLORIDE] | 15.74 | 2.93 |
| Fc1ccc([C@@H]2CCNC[C@H]2COc2ccc3c(c2)OCO3)cc1.O=C(O)/C=C\C(=O)O | 0.49 | 6.75 |
| C[N+]1(C)CCN(c2ccccc2)CC1.[I-] [DIMETHYLPHENYLPIPERAZINIUM IODIDE] | 11.69 | 3.59 |
| C[N+]1(C)CCCC(OC(=O)C(O)(c2ccccc2)c2ccccc2)C1.[Br-] (stereo not drawn) [MEPENZOLATE BROMIDE] | 1.79 | 3.23 |
| O.O=P1(N(CCCl)CCCl)NCCCO1 (stereo not drawn) [CYCLOPHOSPHAMIDE] | 2.64 | 1.99 |
| C[N+]1(C)CCC(OC(=O)C(O)(c2ccccc2)C2CCCC2)C1.[Br-] (stereo not drawn) [GLYCOPYRRONIUM BROMIDE] | 11.8 | – |
| COc1cc([C@@H]2c3cc4c(cc3[C@H](O)[C@H]3COC(=O)[C@H]23)OCO4)cc(OC)c1OC [PODOFILOX] | 6.19 | 3.91 |
| C[C@]12CC[C@H](O)CC1=CC[C@@H]1[C@@H]2CC[C@]2(C)C(=O)CC[C@@H]12 [PRASTERONE] | 13.56 | 2.6 |
| COc1cc2c(cc1OC)[C@@]13CCN4CC5=CCO[C@H]6CC(=O)N2[C@H]1[C@H]6[C@H]5C[C@H]43 [BRUCINE] | 7.1 | -1.43 |
| CC(C)N(CCC(C(N)=O)(c1ccccc1)c1ccccn1)C(C)C.O=P(O)(O)O (stereo not drawn) [DISOPYRAMIDE PHOSPHATE] | 5.5 | -2.32 |
| Cc1cc(NS(=O)(=O)c2ccc(N)cc2)no1 [SULFAMETHOXAZOLE] | -14.52 | 28.59 |
| CN(C)CCC=C1c2ccccc2CCc2ccccc21.Cl [AMITRIPTYLINE HYDROCHLORIDE] | 5.1 | 1.2 |
| CN1CCN(C(=O)O[C@H]2c3nccnc3C(=O)N2c2ccc(Cl)cn2)CC1 [ESZOPICLONE] | -7.93 | -0.26 |
| O=C(O)CCCc1ccc(N(CCCl)CCCl)cc1 [CHLORAMBUCIL] | 7.69 | 8.33 |
| Cl.c1ccc2c(CC3=NCCN3)cccc2c1 [NAPHAZOLINE HYDROCHLORIDE] | 21.19 | 2.28 |
| Br.CN1[C@@H]2CC(OC(=O)[C@H](CO)c3ccccc3)C[C@H]1[C@@H]1O[C@@H]12.O.O.O (stereo partly drawn) | 15.22 | – |

| Compound | Inhibition [1] [%] | Inhibition [2] [%] |
| --- | --- | --- |
| Cl.Oc1ccc2c3c1OC1C(O)CC[C@@]4(O)[C@@H](C2)N(CC2CCC2)CC[C@]314 (stereo partly drawn) | 18.7 | -2.31 |
| COc1ccc2[nH]cc(C3=CCNCC3)c2c1.COc1ccc2[nH]cc(C3=CCNCC3)c2c1.O=C(O)CCC(=O)O | 16.86 | 5.51 |
| CNC(=O)Oc1ccc2c(c1)[C@]1(C)CCN(C)C1N2C.CNC(=O)Oc1ccc2c(c1)[C@]1(C)CCN(C)C1N2C.O=S(=O)(O)O (stereo partly drawn) | 12.91 | -3.79 |
| N=C(NCc1ccc(Cl)cc1)SCCCc1c[nH]cn1 [CLOBENPROPIT] | -4.61 | -3.53 |
| NC(=O)C[S+]([O-])C(c1ccccc1)c1ccccc1 (stereo not drawn) [MODAFINIL] | 3.29 | 4.2 |
| Cl.O[C@@H]1CCCC[C@H]1N1CCC(c2ccccc2)CC1 | 14.8 | 1.48 |
| CS(=O)(=O)O.O=C(O[C@@H]1C[C@@H]2C[C@H]3C[C@H](C1)N2CC3=O)c1c[nH]c2ccccc12 | 5.34 | 6.66 |
| CC[C@@H]1/C=C/C=C/C[C@H](C)[C@@H](O)[C@](C)(O)C(=O)[C@H](C)[C@@H](O)[C@H](C)C(=O)[C@H](C)[C@@H](O)[C@H](C)/C=C/C(=O)O[C@H]2[C@@H](C)[C@@H](CC1)O[C@@]1(CC[C@@H](C)[C@@H](C[C@H](C)O)O1)[C@@H]2C | 9.12 | 0.23 |
| Nc1nc2ccc(Cl)cc2c2nc(-c3ccco3)nn12 [CGS-15943] | 11.02 | 5.2 |
| CC(C)c1cccc(C(C)C)c1O [PROPOFOL] | -2.39 | -13.59 |
| C[C@]12Cc3c[nH]nc3C[C@@H]1CC[C@@H]1[C@@H]2CC[C@@]2(C)[C@H]1CC[C@]2(C)O [STANOZOLOL] | -5.12 | 3.01 |
| C[C@]12CC[C@H](O)CC1=CC[C@@H]1[C@@H]2CC[C@@]2(C)[C@H]1CC[C@]2(C)O [METHANDRIOL] | 0.46 | 5.99 |
| Cl.N=C(N)NC(=O)c1nc(Cl)c(N)nc1N.O.O [AMILORIDE HYDROCHLORIDE] | 11.17 | 2.12 |
| CN/C(=N\CCSCc1nc[nH]c1C)NC#N [CIMETIDINE] | 12.6 | -4.2 |
| CN1CC[C@@]23CCCC[C@@H]2[C@@H]1Cc1ccc(O)cc13.O=C(O)C(O)C(O)C(=O)O | 4.84 | 6.67 |
| CNC1=Nc2ccc(Cl)cc2C(c2ccccc2)=[N+]([O-])C1 [CHLORDIAZEPOXIDE] | 15.47 | 3.48 |
| Cc1c(OCC(F)(F)F)ccnc1C[S+]([O-])c1nc2ccccc2[nH]1 (stereo not drawn) [LANSOPRAZOLE] | 16.66 | -0.87 |
| COc1ccc(CCN)cc1OC | 8.89 | -3.33 |
| O=C(O[C@@H]1Cc2c(O)cc(O)cc2O[C@@H]1c1cc(O)c(O)c(O)c1)c1cc(O)c(O)c(O)c1 [EPIGALOCATECHIN GALLATE] | 13.39 | 5.85 |
| COC(=O)C[C@](O)(CCCC(C)(C)O)C(=O)O[C@@H]1C(OC)=C[C@]23CCCN2CCc2cc4c(cc2[C@H]13)OCO4 [OMACETAXINE MEPESUCCINATE] | 10.39 | 7.87 |

| Compound | Inhibition [1] [%] | Inhibition [2] [%] |
| --- | --- | --- |
| NC(=O)OCCCc1ccccc1 [PHENPROBAMATE] | 11.43 | 2.85 |
| Br.COc1ccc2c(c1)[C@]13CCCC[C@@H]1[C@H](C2)N(C)CC3.O [DEXTROMETHORPHAN HYDROBROMIDE] | 17.11 | 4.79 |
| NCCc1ccccn1 | 1.79 | 8.78 |
| CN[C@@H]1C[C@@H](c2ccc(Cl)c(Cl)c2)c2ccccc21.Cl [INDATRALINE HYDROCHLORIDE] | -18.12 | 7.7 |
| CCCN1C[C@H](CSC)C[C@@H]2c3cccc4[nH]cc(c34)C[C@H]21.CS(=O)(=O)O [PERGOLIDE MESYLATE] | 12.62 | 4.25 |
| NC1=NC(=O)C(c2ccccc2)O1 (stereo not drawn) [PEMOLINE] | 13.44 | 0.76 |
| C[C@]12CCC(=O)C=C1CC[C@@H]1[C@@H]2CC[C@@]2(C)[C@H]1CC[C@]2(C)O [METHYLTESTOSTERONE] | 7.28 | 3.56 |
| CCN(CC)CCOC(=O)C(O)(c1ccccc1)c1ccccc1.Cl | 13 | -0.91 |
| Oc1ncnc2[nH]ncc12 [ALLOPURINOL] | 15.53 | 6.23 |
| Cl.O=C1CC[C@@]2(O)[C@H]3Cc4ccc(O)c5c4[C@@]2(CCN3CC2CC2)[C@H]1O5 [NALTREXONE HYDROCHLORIDE] | 14.26 | 5.04 |
| C=C(C)CN1CC[C@]23c4c5ccc(O)c4O[C@H]2c2[nH]c4ccccc4c2C[C@@]3(O)C1C5.Cl.O | 1.35 | 1.94 |
| C#C[C@]1(OC(C)=O)CC[C@H]2[C@@H]3CCC4=CC(=O)CC[C@@H]4[C@H]3CC[C@@]21C [NORETHINDRONE ACETATE] | 11.13 | -1.23 |
| CC(C)CC(N(C)C)C1(c2ccc(Cl)cc2)CCC1 (stereo not drawn) [SIBUTRAMINE] | 0.87 | 6.8 |
| CN1CCN(C2=Nc3cc(Cl)ccc3Nc3ccccc32)CC1 [CLOZAPINE] | -2.25 | -7.08 |
| CC(=O)[C@H]1CC[C@H]2[C@@H]3CCC4=CC(=O)CC[C@]4(C)[C@H]3CC[C@]12C [PROGESTERONE] | 12.63 | 3.02 |
| Cl.O=C1CC2(CCCC2)CC(=O)N1CCCCN1CCN(c2ncccn2)CC1 [BUSPIRONE HYDROCHLORIDE] | 17.44 | 4.5 |
| CN(C)CCc1c[nH]c2ccc(C[C@H]3COC(=O)N3)cc12 [ZOLMITRIPTAN] | 3.79 | 7.38 |
| CCOC(=O)C1=C(COCCN)NC(C)=C(C(=O)OC)C1c1ccccc1Cl (stereo not drawn) [AMLODIPINE] | -19.31 | 5.81 |
| CN1C(=O)CN=C(c2ccccc2)c2cc(Cl)ccc21 [DIAZEPAM] | 9.71 | 3.05 |
| CC(C)C(=O)Nc1ccc([N+](=O)[O-])c(C(F)(F)F)c1 [FLUTAMIDE] | 10.52 | 4.1 |
